The term AC50 denotes the midpoint of the concentration-response curve, whichever way the signal moves.

Several values for one entry are separate records, joined by “and”; a condition that tells them apart may be missing. Identical values can stand only once. Records with an inconclusive call do not appear. Some structures have more than one record in an assay (separate samples or runs), and their calls can disagree. Activity calls are given as the source filed them. Rule for the calls, unless noted: active = hit-call score of the fitted dose curve at least 0.9, where 1 is the maximum; inactive = score below 0.9.

In PubChem BioAssay (EPA / NIEHS) one finds AC50 and outcome data, which are given here for ten molecules.

The subject of one assay is TTR (gene 7276). Briefly: CCTE_GLTED_hTTR_0.5uM: CCTE's human Transthyretin (hTTR) Inhibition Assay, with 0.5uM TTR, Great Lakes Toxicology and Ecology Division (GLTED) Lab (AID 2284320). A digest of the protocol: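 Probe (ANSA) displacement from 0.5 uM human transthyretin was followed by fluorescence (ex 380, em 475) after a 2 h incubation with chemical. Activity was scored as signal loss and fitted positively relative to DMSO.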

Assay [1] is described as follows: CCTE_Deisenroth_5AR_NBTE_donor: CCTE's 5alpha-reductase NanoBRET Target Engagement Assay […], Deisenroth Lab (AID 2284319). The settings on record: actives raise or lower the signal. The method, boiled down:
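In this secondary endpoint, donor luminescence from SRD5A2-NanoLuc in transfected HEK293T flags artifacts. Test chemical (10 nM - 29.9 uM) is present five hours, tracer the last two; mock-tracer wells run plate-matched; data fitted bidirectionally against DMSO.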
In general terms: Bioluminescence resonance energy transfer reports proximity on the nanometre scale.

Assay [2] can be described thus: CCTE_Deisenroth_5AR_NBTE_acceptor: CCTE's 5alpha-reductase NanoBRET Target Engagement Assay - Autofluorescence Screen, Deisenroth Lab (AID 2284321).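 Note: compound fluorescence in the acceptor channel under 460 nm excitation flags autofluorescence artifacts.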 To be noted: actives raise or lower the signal. A digest of the protocol:
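Acceptor fluorescence intensity was read as an artifact-detection endpoint. Test chemicals at an assumed nominal 100 uM were excited at 460 nm across three independent runs. Activity was fitted bidirectionally against DMSO.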

A further assay deals with SRD5A2 (gene 6716). Briefly: CCTE_Deisenroth_5AR_NBTE_ratio: CCTE's 5alpha-reductase NanoBRET Target Engagement Assay - Ratio, Deisenroth Lab (AID 2284322). The settings on record: actives raise or lower the signal. The method, boiled down:
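HEK293T cells transiently expressing an SRD5A2-NanoLuc fusion (20 h post-transfection) were exposed to test chemical (10 nM - 29.9 uM, 8 points) for 3 h, then testosterone tracer for a further 2 h. Acceptor/donor BRET ratio was fitted bidirectionally against DMSO baseline.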

The nature of assay [3]: TAMU_PeakParms_SingleDonor1434_Asystole: Texas A&M University (TAMU) 1.5-hr Human Induced Pluripotent Stem Cell (iPSC)-derived Cardiomyocytes Calcium (Ca+2) Flux Assay for Cardiotoxicity: Asystole (quiescence of beating) (AID 2284328; active = hit-call score of the fitted dose curve at least 0.9, where 1 is the maximum). The method, boiled down:
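Human iPSC-derived cardiomyocytes (donor 1434) were exposed to 0.2, 1, 10 and 100 uM compound in 0.5% DMSO for 90 min at 37C. Ca2+-dye fluorescence gave average peak frequency; POD is EC95, a 95% beat-rate drop versus DMSO.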

Assay [4] can be described thus: IUF_NPC2-5_cell_number_120hr: Cell Number Assessment at 120 hours in the Leibniz Research Institute for Environmental Medicine (IUF) Neural Progenitor Cell Migration and Differentiation Assay (NPC2-5) (AID 2284308).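 Note: count of Hoechst-stained nuclei in migration zone around plated human neural progenitor spheres.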 The method, boiled down: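 hNPC spheres, one per well, PDL/laminin, N2 medium, 37C, 5% CO2. Dosing day 0 → half-medium change with fresh compound day 3 → fix 120 h. Readout: Hoechst+ nuclei count, migration area; 7 concentrations plus solvent control.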

The nature of assay [5]: IUF_NPC2-5_viability_120hr: Viability Assessment at 120 hours in the Leibniz Research Institute for Environmental Medicine (IUF) Neural Progenitor Cell Migration and Differentiation Assay (NPC2-5) (AID 2284312). A digest of the protocol: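 Human fetal (GW 16-19) neural progenitor spheres of 0.3 mm were plated on poly-D-lysine/laminin in N2 differentiation medium and exposed from day 0 for 120 h, with half-medium refresh at day 3. Viability was read as alamar blue resazurin-to-resorufin fluorescence against DMSO.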

A short description of assay [6]: CCTE_Mundy_HCI_iCellGluta_NOG_NeuriteLength: CCTE's Neurite Outgrowth Assay in iCellGluta cells for Neurite Length, Mundy Lab (AID 2284318; active = hit-call score of the fitted dose curve at least 0.9, where 1 is the maximum). The method, boiled down: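 Automated high-content imaging of betaIII-tubulin (Alexa Fluor-488) and Hoechst-stained cells gave neurite length, normalized to the DMSO baseline.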
Assay [7] in a line: IUF_NPC1_cytotoxicity_72hr: Cytotoxicity Assessment at 72 hours in the Leibniz Research Institute for Environmental Medicine (IUF) Neural Progenitor Cell Proliferation Assay (NPC1) (AID 2284332; active = hit-call score of the fitted dose curve at least 0.9, where 1 is the maximum;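 note: rising LDH signal means more cytotoxicity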). A digest of the protocol: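 Cytotoxicity by LDH membrane-integrity assay on medium supernatants, fluorescence via resazurin reduction, after 3-day single exposure of primary hNPC spheres at 37C, pH 7.2-7.6 with growth factors. Fitted upward against baseline.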

Assay [8] concerns Brachyury (BRA) Protein Expression, Deisenroth Lab, TBXT (gene 6862). Briefly: CCTE_Deisenroth_DEVTOX-GLR_legacy_Bra: (Legacy) CCTE's DevTox GLR-Endo Assay Evaluation of Brachyury (BRA) Protein Expression, Deisenroth Lab (AID 2284329). A digest of the protocol:
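High-content imaging of fixed RUES2-GLR cells after a 48-hour differentiation with two compound exposures yields percent cells whose Bra signal exceeds pluripotent control median by 5x BMAD; values are baseline-corrected to DMSO.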

Assay [9] can be described thus: CCTE_Deisenroth_DEVTOX-GLR_legacy_CellCount: (Legacy) Viability Assessment in CCTE's DevTox GLR-Endo Assay, Deisenroth Lab (AID 2284331). To be noted: actives raise or lower the signal. A digest of the protocol: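 Seed RUES2-GLR 24 h; differentiate 48 h, dosing at 0 and 24 h; fix, stain nuclei; image 5 fields/well; count nuclei. Conc. 1 nM - 200 uM, single technical replicate, n=4 experiments; bidirectional fit vs 0.2% DMSO.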

As for `FC(F)(I)C(F)(F)C(F)(F)C(F)(F)C(F)(F)C(F)(F)I`, the AC50 with TTR (gene 7276) is 1.91 µM (active) and 1.88 µM (active).
Consider `CCOC(=O)CC(O)(CC(=O)OCC)C(=O)OCC`, for which the call (in assay [1]; in assay [2]; in the assay with SRD5A2 (gene 6716)) was inactive.
As to `c1ccc2c(c1)Cc1ccccc1-2`, the result in assay [3] was inactive.
`c1ccc2cc3c(ccc4ccccc43)cc2c1`: the result in [3] was inactive.
For the molecule `CN1CCC[C@H]1c1cccnc1`, the call in [4] and in [5] was inactive.
Take `CCCCCCCCOC(=O)CCCCCCCCC(=O)OCCCCCCCC`: the call (in assay [1]; in [2]; in the assay on SRD5A2 (gene 6716)) was inactive.
For `OCCC(F)(F)C(F)(F)C(F)(F)C(F)(F)C(F)(F)C(F)(F)F`, the molecule was called inactive in [6].
`CC#C[C@]1(O)CC[C@H]2[C@@H]3CCC4=CC(=O)CCC4=C3[C@@H](c3ccc(N(C)C)cc3)C[C@@]21C`: the result in assay [4], in assay [5], in [6], in assay [3] and in assay [7] was inactive. For the same molecule, the AC50 in assay [6] is 50 µM (active).
As to `c1ccc2c(c1)ccc1ccccc12`, the result in [3] was inactive.
Regarding `CC1=C(/C=C/C(C)=C/C=C/C(C)=C/C(=O)O)C(C)(C)CCC1`, the molecule was classed as inactive in assay [4], in assay [5] and in assay [7]. In addition, the AC50 in [8] was 11.7 µM (active); in assay [9], 4.44 µM (active).
